The whole screen tested about 5,500 compounds, of which about 2,000 (36%) were called active. Not shown: some 18% with an inconclusive outcome. Cut-off read from the data, not from the text of the source: active = normalized growth mostly below about 0.91 (no sharp cut-off); inconclusive = no clear call, values can overlap the other calls; inactive = mostly above about 0.92. Some of the results follow.
Assay: chemical genetic growth profiling, strain panel (AID 1159580);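 note: tested at 20 µM; growth read once vehicle control cultures reached saturation at 30 °C; 1 = growth at the plate median or of vehicle wells; lower values mean less growth of the strain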
Conditions: S. cerevisiae deletion strains, growth OD

Measured: normalized growth

FC(F)(F)COCC(F)(F)F
inactive: locus YAL021C, strain ccr4, active compounds read low 1.02 | locus YAL026C, strain drs2, active compounds read low 1.04 | locus YAL030W, strain snc1, active compounds read low 0.993 | locus YBL061C, strain skt5, active compounds read low 1.03 | locus YBR009C, strain hhf1, active compounds read low 0.998 | locus YBR023C, strain chs3, active compounds read low 1.03 | locus YBR171W, strain sec66, active compounds read low 1.01 | locus YBR231C, strain swc5, active compounds read low 1.02 | locus YBR279W, strain paf1, active compounds read low 1.02 | locus YCL011C, strain gbp2, active compounds read low 1.02 | locus YCL016C, strain dcc1, active compounds read low 1.03 | locus YCL069W, strain vba3, active compounds read low 1.03 | locus YCR088W, strain abp1, active compounds read low 1.01 | locus YDL005C, strain med2, active compounds read low 1.01 | locus YDL040C, strain nat1, active compounds read low 1.02 | locus YDR001C, strain nth1, active compounds read low 1.01 | locus YDR069C, strain doa4, active compounds read low 1.02 | locus YDR137W, strain rgp1, active compounds read low 1.03 | locus YDR159W, strain sac3, active compounds read low 0.963 | locus YDR195W, strain ref2 0.996 | locus YDR297W, strain sur2, active compounds read low 1.01 | locus YDR334W, strain swr1, active compounds read low 1.01 | locus YDR335W, strain msn5, active compounds read low 1.03 | locus YDR392W, strain spt3, active compounds read low 0.971 | locus YEL003W, strain gim4, active compounds read low 0.992 | locus YEL037C, strain rad23, active compounds read low 1.01 | locus YEL061C, strain CIN8 (second series), active compounds read low 1 | locus YER015W, strain faa2, active compounds read low 1.02 | locus YER016W, strain bim1, active compounds read low 1.03 | locus YER111C, strain swi4, active compounds read low 1.01 | locus YER155C, strain BEM2 (second series), active compounds read low 0.986 | locus YFR010W, strain ubp6, active compounds read low 0.999 | locus YGL167C, strain pmr1, active compounds read low 1.02 | locus YGL173C, strain kem1, active compounds read low 1 | locus YGL227W, strain vid30, active compounds read low 1.02 | locus YGL240W, strain doc1, active compounds read low 0.996 | locus YGL253W, strain hxk2, active compounds read low 1.03 | locus YHR013C, strain ard1, active compounds read low 1.02 | locus YHR027C, strain rpn1, active compounds read low 1.02 | locus YHR030C, strain SLT2, active compounds read low 0.998 | locus YHR079C, strain IRE1, active compounds read low 0.96 | locus YHR142W, strain chs7, active compounds read low 1.03 | locus YJL092W, strain hpr5, active compounds read low 1.02 | locus YJL095W, strain BCK1 (second series), active compounds read low 1.03 | locus YJL095W, strain BCK1, active compounds read low 1 | locus YJL115W, strain asf1, active compounds read low 1.02 | locus YJL129C, strain trk1, active compounds read low 1.04 | locus YJL154C, strain vps35, active compounds read low 1.04 | locus YJL164C, strain tpk1, active compounds read low 1.02 | locus YJL166W, strain qcr8, active compounds read low 0.986 | locus YJL187C, strain SWE1, active compounds read low 1.02 | locus YJR066W, strain TOR1, active compounds read low 0.938 | locus YKL160W, strain elf1, active compounds read low 1.01 | locus YKR026C, strain gcn3, active compounds read low 1.01 | locus YKR091W, strain srl3, active compounds read low 1.01 | locus YLL001W, strain dnm1, active compounds read low 0.988 | locus YLL026W, active compounds read low 1 | locus YLL041C, strain sdh2, active compounds read low 1.02 | locus YLR027C, strain aat2, active compounds read low 1.02 | locus YLR113W, strain HOG1, active compounds read low 0.999 | locus YLR221C, strain rsa3, active compounds read low 0.996 | locus YLR258W, strain gsy2, active compounds read low 1.04 | locus YLR262C, strain YPT6 (second series), active compounds read low 0.992 | locus YLR320W, strain mms22, active compounds read low 0.968 | locus YLR342W, strain FKS1, active compounds read low 1.03 | locus YLR357W, strain rsc2, active compounds read low 1.01 | locus YLR370C, strain arc18, active compounds read low 1.03 | locus YLR384C, strain iki3, active compounds read low 1.02 | locus YML120C, strain ndi1, active compounds read low 1 | locus YMR058W, strain fet3, active compounds read low 1.04 | locus YMR125W, strain sto1, active compounds read low 1.04 | locus YMR129W, active compounds read low 1 | locus YMR205C, strain PFK2, active compounds read low 1 | locus YMR231W, strain pep5, active compounds read low 1.01 | locus YNL071W, strain lat1, active compounds read low 1.03 | locus YNL183C, strain NPR1, active compounds read low 0.948 | locus YNL209W, strain ssb2, active compounds read low 1.03 | locus YNL248C, strain rpa49, active compounds read low 1.04 | locus YNL322C, strain KRE1 (second series), active compounds read low 1.02 | locus YNR049C, strain mso1, active compounds read low 1.01 | locus YOR001W, strain rrp6, active compounds read low 0.986 | locus YOR070C, strain gyp1, active compounds read low 1.01 | locus YOR080W, strain dia2, active compounds read low 1.01 | locus YOR083W, strain WHI5, active compounds read low 0.981 | locus YOR106W, strain vam3, active compounds read low 1.04 | locus YOR231W, strain MKK1, active compounds read low 0.993 | locus YOR265W, strain rbl2, active compounds read low 1.01 | locus YOR270C, strain vph1, active compounds read low 1.07 | locus YOR290C, strain snf2, active compounds read low 1.03 | locus YPL051W, strain arl3, active compounds read low 1.03 | locus YPL078C, strain atp4, active compounds read low 1.03 | locus YPL106C, strain sse1, active compounds read low 0.983 | locus YPL240C, strain hsp82, active compounds read low 1 | locus YPL256C, strain CLN2, active compounds read low 0.948

— PubChem BioAssay AID1159580 (chemical genetic matrix, 2015)
